# From PubChem BioAssay
# This is a sample that favours compounds with a hit; in the whole collection about 2.2% have one here.
# GASC-1 inh – inhibitors of GASC-1 histone demethylase, primary screen, biochemical, fluorescence, DELFIA europium; 0.069% of 330,000 active; Lysine-specific demethylase 4C (Homo sapiens), Q9H3R0; GST-JMJD2C(1-420) H3K9me3 demethylation; inhibition, % at 2.35 µM;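 active means more than half of a compound's replicate wells show inhibition beyond 50%, single wells judged on their own value; inconclusive means some, but no more than half, of replicates pass 50% inhibition; inactive means no replicate passes 50% inhibition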;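 further: signal counts dimethyl H3K9 product captured on neutravidin plate; 0% = median of DMSO wells and 100% = 0.3 times that DMSO median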
# MEX-5 binding – MEX-5 zinc finger RNA-binding disruptors – biochemical, C. elegans, fluorescence polarization, MLPCN library, primary screen; 0.38% of 300,000 active; AID 1832, 2009; MEX-5/FITC-TCR2 RNA binding; stronger effect = lower value; activity score (negative = inhibition of binding), % at 10 µM;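 active means inhibition past about -25% in most replicates, and total fluorescence under double the plate's negative control median, limit read from the data; inconclusive means replicates evenly split on the limit, or fluorescence at least double controls; inactive means too little inhibition in most replicates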;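 further: 0% = DMSO and -100% = 5 µM competing unlabeled TCR2 RNA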
# Exocytosis inh – LAMP-1 surface exposure blockers, TALL-104 cells – cell-based, flow cytometry, MLPCN library, primary screen; TALL-104 LAMP-1 surface exposure; cells stimulated with thapsigargin and PMA; inhibition, % at 10 µM; 0.66% of 360,000 active; AID 651702, 2012;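 active means inhibition above about 55%, limit read from the data; inconclusive means no clear call, values can overlap the other calls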
# HTR2A ag – mouse Htr2a agonists via beta-arrestin recruitment, primary screen, cell-based, luminescence; 0.66% of 360,000 active; CHO-K1 mHTR2A beta-arrestin complementation; percent of 30 µM serotonin response; 5-hydroxytryptamine receptor 2A (Mus musculus), P35363; activation, % at 7.6 µM; AID 624169, 2012;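 active means activation above a run cutoff, the mean activation of all tested compounds plus 3 SD, cut at about 14% in these data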;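 further: 0% = plate median of compound wells and 100% = 30 µM serotonin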
# V-ATPase pH – regulators of yeast V-ATPase proton pumping, primary screen, pHLuorin cytosolic pH fluorescence; S. cerevisiae; response, % at 10 µM; 0.37% of 350,000 active; AID 504577, 2011; in the data active means response mostly above about 7.3%, no sharp cut-off; inactive means mostly below about 5.4%; further: actives read high
# VLA-4 inh – inhibition in human VLA-4 binding assay, primary screen, VLA-4 allosteric modulator project, MLPCN library, flow cytometry, VLA-4 expressing cells; Integrin alpha-4 (Homo sapiens), P13612; inhibition, % (about 7 µM as worked out from the volumes in the protocol); 0.2% of 330,000 active; AID 2557, 2010; ligand binding flow cytometry; in the data active means inhibition above about 50%
# Exocytosis CP01 – inhibitors of lytic granule exocytosis, confirmation, TALL-104 cells, flow cytometry, Cherry Pick01; 11% of 1,500 active; shares compounds with Exocytosis inh; LAMP-1 externalization; stimulated with PMA plus thapsigargin; AID 651954, 2012; inhibition, % at 10 µM; in the data active means inhibition above about 60%;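 further: 0% = stimulated vehicle wells and 100% = unstimulated wells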
# Starred values were filed as active, the others as inactive; i = inactive; ? = inconclusive; . = not tested or not shown.
SMILES,GASC-1 inh,MEX-5 binding,Exocytosis inh,HTR2A ag,V-ATPase pH,VLA-4 inh,Exocytosis CP01
COc1ccc(CC(=O)Nc2nc(-c3ccccc3)c(C(C)=O)s2)cc1OC,7.4,-10.3,78.0*,-4.2,-2.5,-1.4,-4.0
Cc1noc(C)c1S(=O)(=O)N(CC(=O)NC(C)c1ccccc1)c1ccc(C(C)C)cc1 (stereo not given),?,0.9,69.7*,3.0,2.4,2.9,-4.4
COc1ccc(NC(=O)CN(c2ccc(OC)c(Cl)c2)S(=O)(=O)c2ccccc2)cc1,-1.0,-0.1,56.3*,-9.2,-4.4,18.4,-3.2
COc1ccc(-c2csc(C3=C(O)CN(Cc4ccc(S(N)(=O)=O)cc4)C3=N)n2)cc1OC,-6.7,-0.8,1.7,-0.6,-1.7,0.7,.
CCN(CCNC(=O)C1CCCN(S(=O)(=O)c2cnc[nH]2)C1)c1ccccc1 (stereo not given),-18.3,-4.3,0.7,6.5,-2.9,21.4,.
CS(=O)(=O)c1nc(-c2ccc(F)cc2)cc(C(F)(F)F)n1,-1.0,0.5,85.9*,-1.4,1.4,.,18.1
OC(c1ccccc1)(c1ccc(F)cc1)C(c1ccccc1)N1CCOCC1 (stereo not given),-8.2,1.8,98.4*,-4.3,2.6,1.8,9.5
COc1cccc(-c2cc(=O)c3cc(NC(=O)c4ccccc4)ccc3[nH]2)c1,4.9,-0.3,-0.3,5.9,-10.5,-4.2,.
Cn1cc(C(=O)c2ccc(Cl)cc2Cl)cc1C(=O)N/N=C(\N)COc1ccc(F)cc1,-12.8,1.8,-2.8,-5.0,0.6,17.9,.
O=C(CSc1nc2c(sc3ccccc32)c(=O)n1CCCN1CCCC1)NCc1ccccc1,-7.6,1.5,66.6*,-7.3,3.8,-15.7,7.5
CCOc1ccc(N(CC(=O)NCCSc2ccccn2)S(=O)(=O)c2ccc(Cl)cc2)cc1,8.0,2.1,56.9*,-6.7,2.5,1.8,-5.3
CC(=NCCCn1ccnc1)c1c(-c2ccccc2)[nH]n(-c2nc3ccccc3s2)c1=O,-5.8,5.1,4.4,4.2,-3.2,36.0,.
Cc1cnc(C(=O)OCC(=O)NCCc2ccccc2)cn1,-4.3,0.1,109.6*,0.1,0.7,8.8,-4.3
O=C(CCCN1CCC(C(=O)c2ccc(F)cc2)CC1)c1ccc(F)cc1,2.3,0.4,32.0,-5.5,0.2,8.8,.
CCOC(=O)C1(CCOc2ccccc2)CCN(Cc2ccc(F)c(OC)c2)CC1,8.3,-0.3,72.1*,-9.5,-1.1,-0.7,-2.8
Cc1noc(C)c1S(=O)(=O)N(CC(=O)NCCc1ccccc1)c1ccc(C(C)C)cc1,13.9,-2.2,56.2*,9.9,-1.4,6.5,-14.0
O=C(OCC(=O)N1CCNC1=O)c1ccccc1Cl,.,.,0.7,4.7,-0.1,.,.
CN(C)S(=O)(=O)N1CCC(Oc2ccc(C(=O)N3CCCCCCC3)cc2)CC1,-2.7,0.5,-3.7,13.0,1.4,1.4,.
Cc1cc(Br)ccc1NC(=S)N1CCOCC1,-2.9,2.3,-13.4,-1.6,-1.3,13.7,.
COc1ccc(OC)c(/C=C/C(=O)OCC(=O)Nc2nnc(-c3ccccc3)o2)c1,4.2,.,-0.2,0.3,3.9,-2.7,.
O=C(COC(=O)c1cncc(Br)c1)NC12CC3CC(CC(C3)C1)C2,1.8,.,12.0,-2.7,.,-7.5,.
COCCCNc1c2c(nc3ccccc13)CCC2,.,.,0.5,-5.3,-0.8,.,.
Cc1ccc2c(ccc(=S)n2C)c1,-70.1,1.2,10.2,2.6,-2.1,10.4,.
Cc1cccc(C)c1NC(=O)c1ccc(-c2cc(F)ccc2F)o1,.,.,-2.2,-4.5,.,.,.
COC(=O)C1=C(C)N(CCCC(=O)O)C(=O)NC1c1ccc2c(c1)OCO2 (stereo not given),-1.2,1.3,79.0*,-3.3,3.8,3.0,-3.3
SMILES,GASC-1 inh,MEX-5 binding,Exocytosis inh,HTR2A ag,V-ATPase pH,VLA-4 inh,Exocytosis CP01
Cn1cncc1C#Cc1c(-c2ccc(S(C)(=O)=O)cc2)sc2ccccc12,.,.,102.9*,0.5,1.2,44.7,97.0*
O=C(NCc1ccncc1)C(=O)Nc1nc(C23CC4CC(CC(C4)C2)C3)cs1,-13.8,1.3,77.0*,-1.4,4.8,9.8,-0.9
CN(C)C(=O)c1ccc(NC(=O)COC(=O)C2(c3ccccc3)CCCC2)cc1,0.5,.,76.5*,-0.4,2.2,21.6,-4.7
CCCCNc1c(-c2ccc(SC(C)CC)cc2)nc2cnccn12 (stereo not given),-7.4,.,2.2,8.2,-3.0,i,.
COc1ccccc1NC(=O)C1(c2ccccc2)CCCC1,-12.4,1.5,84.7*,-5.0,-1.1,-0.1,-2.8
Cc1nc(C(F)(F)F)ccc1C(=O)N1CCCC(C(=O)O)CC1 (stereo not given),.,.,-2.2,4.1,.,.,.
COc1ccc(-c2cc(NC(C)=O)c3ncc(-c4ccccc4)n3c2)c(OC)c1,.,.,94.0*,-2.2,.,.,96.2*
O=C(NCC1CC1(Cl)Cl)Nc1ccc(Cl)c(Cl)c1 (stereo not given),7.7,1.8,89.6*,-5.0,-3.5,-0.9,-11.9
Cc1ccc(S(=O)(=O)NC2CC2)cc1[N+](=O)[O-],-5.4,1.6,-0.1,-1.5,-1.7,0.1,.
CCOc1ccccc1N1CC(C(=O)Nc2cccc(S(=O)(=O)N3CCCCC3)c2)CC1=O (stereo not given),4.3,-2.7,1.4,-6.1,4.7,15.7,.
O=C(COc1ccccc1)NC1=NCCS1,-15.2,0.4,2.5,-0.4,0.8,-6.0,.
Cc1cc(Br)cn2c(Cc3cccc(Cl)c3)c(-c3ccco3)nc12,.,.,55.8*,-6.4,.,.,22.2
C=C(Cl)COc1ccc2c(C)cc(=O)oc2c1,7.1,1.1,2.5,-7.1,-2.8,3.2,.
Cc1cccc(CN(C(=S)Nc2c(C)cccc2C)c2cccnc2)c1,12.9,0.7,-0.3,6.8,1.7,0.6,.
COc1ccc(-c2cc(C(=O)N3CCN(c4ncccn4)CC3)c3ccccc3n2)c(OC)c1,-2.7,0.3,0.2,0.4,-1.2,17.8,.
